Pf Dd2 growth = qHTS Primary assay for Inhibitors of Plasmodium falciparum Dd2 growth in vitro. AID 1347417, 2020. 120,000 tested, 4.3% active. P. falciparum Dd2 growth, SYBR Green, 72 h. Potency, µM (highest dose often 28.9 µM), hits mostly inhibitors; active means well fitted inhibition curve with a large enough effect; further: nearly all actives have a fitted effect of over 65% in size
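Readout: SYBR Green fluorescence, 485 nm excitation, 535 nm emission, after ~16 h lysis at 37C. Before that, Dd2-infected red cells (2.5% hematocrit) grew 72 h with compound, 29 uM top final concentration.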
Of the large screens only hits and unclear results are named; the others gave an inactive call. The full list was thinned out, with hits kept by preference.

COc1ccc(NC(=O)O[C@@H]2CO[C@H]3[C@@H]2OC[C@@H]3Nc2nccc(-c3cccc(C#N)c3)n2)cc1	none
CCn1nc(CC(C)C)cc1C(=O)NC1CCCN(c2ncccn2)C1 (configuration not stated)	none
Cc1cncc(C(=O)N2CCC3(CC2)CN(C2CCC2)CC3CO)c1 (configuration not stated)	none
CCN1CCCC2(Cc3ccccc3CN(C(=O)c3ccccc3)C2)C1 (configuration not stated)	Pf Dd2 growth 10µM
O=C(NC1CCCCC1)O[C@@H]1CO[C@H]2[C@@H]1OC[C@@H]2NC(=S)Nc1cccc2ccccc12	none
COCc1ccc2c(c1)c(OC(C)(C)C(=O)NC1CCN(C)CC1)nn2CCC(C)C	none
Cc1ccc(CN2C[C@@H]3C(=O)N(CCCN4CCCC4=O)C(=O)[C@@H]3C2)cc1	none
O=C(CN1C(=O)COc2ccc(C(=O)COc3cccc(F)c3)cc21)NCc1ccc(F)cc1	none
CCOC(=O)c1ccc(N2C(=O)c3[nH]nc(-c4ccc(C)cc4)c3C2c2cccs2)cc1 (configuration not stated)	Pf Dd2 growth 11.2µM
CSCC[C@@H]1NC(=O)c2cc(NC(=O)CCc3ccc4c(c3)CCO4)ccc2NC1=O	none
CCN(Cc1ccccc1)S(=O)(=O)c1ccc2[nH]c3c(c2c1)CCCCC3	Pf Dd2 growth 12.6µM
CC(C)N1CCN(C(=O)CCC[C@@H]2[C@H]3CCCN4CCC[C@@H](CN2C(=O)c2ccccc2)[C@@H]34)CC1	none
COCC(=O)N[C@H]1C[C@H]2C(=O)NC[C@@H](CCC(=O)N3CCN(c4ccccc4)CC3)N2C1	none
CCS(=O)(=O)N1CCC2(CCCN(C3CCOCC3)C2=O)C1 (configuration not stated)	none
O=C(NCCc1ccc(Cl)cc1)c1nc(-c2ccc(Cl)nc2)c2cnccn12	Pf Dd2 growth 8.91µM
O=C(NCc1ccccc1)c1cn(C2CN(C(=O)Nc3ccc4c(c3)OCCO4)C2)nn1	none
CCCCNC(=O)CC1N=C2c3ccccc3N=C(SCC(=O)NCc3ccccc3Cl)N2C1=O (configuration not stated)	Pf Dd2 growth 10µM
COc1cc(F)ccc1-c1cc(C(=O)NCc2c(C)cc(C)[nH]c2=O)c2c(c1)N(C(C)C)CCO2	none
COc1ccc(-c2c3c(nc4sc(C(=O)Nc5ccc(Cl)cc5)c(N)c24)CC(C)(C)CC3=O)cc1	Pf Dd2 growth 0.0631µM
O=C([C@@H]1C[C@H](F)CN1C(=O)Nc1ccc(Br)cc1)N1CCCCC1	none
CN(CC1CCOC1)C(=O)Nc1cccc(C(F)(F)F)c1 (configuration not stated)	none
CC(=O)N1CCc2c(sc3c2c(=O)n(-c2cccc(Cl)c2C)c(=O)n3Cc2ccccc2C)C1	Pf Dd2 growth 8.9µM
COc1ccccc1C(=O)N1CCN(Cc2cc(=O)oc3cc(C)ccc23)CC1	none
COc1ccc(C(=O)N[C@@H](Cc2ccccc2)C(=O)N2CCCOCCNC(=O)CC2)cc1	none
C#CCNC(=O)c1nc(-c2cccnc2)c2ccccn12	none
O=C(Cn1nc2n(c1=O)CCN(Cc1cccc(Cl)c1)C2=O)NC1CCCC1	none
COc1ccc(Nc2c(-c3cc(Br)ccc3O)nc3ncccn23)cc1OC	Pf Dd2 growth 1.3µM
O=C(N[C@@H]1CN(Cc2ccccc2)C[C@H]1CO)c1ccnnc1	none
CC1=C[C@@H](CNC(=O)c2cccnc2)[C@H](C(C)C)C[C@H]1CC(=O)N1CCCC1	none
O=C(c1ccc(C(F)(F)F)cc1)N1CCCC(c2nn(-c3ccccc3)c(=O)[nH]2)C1 (configuration not stated)	none
CCCN1CCC2(CCN(C(=O)Nc3ccc(Cl)cc3)CC2)Oc2ccccc21	none
COc1ccc(C(=O)N2CCC(CC(=O)NCc3ccccc3)C2)cc1 (configuration not stated)	none
CN1c2cc(C(=O)NCc3cccc(F)c3)ccc2C(=O)N2CCCCC21 (configuration not stated)	none
O=C(c1ccccc1)N1CCC2(CC1)C(=NC1CCCC1)NC(=O)N2c1cc(F)cc(F)c1	none
Cc1ccc(C(=O)N2CCc3sc(C(=O)NCc4cccc(F)c4)cc3C2)cc1	none
CCOC(=O)Cc1cc(C(=O)Nc2ccc(Br)cc2)sc1-c1ccc(C)cc1	Pf Dd2 growth 7.1µM
CC(C)n1c(C2CCN(C(=O)CCc3nc4ccccc4s3)CC2)nn(C)c1=O	none
CCOC(=O)c1c(C)oc2nc(C)nc(NCC3CCN(Cc4ccc(Cl)cc4)CC3)c12	Pf Dd2 growth 13µM
COC1CCOC2(CCN(C(=O)COc3ccccc3)CC2)C1 (configuration not stated)	none
O=C(NC1CCCC1)N1CCC2(CC1)CC(N(Cc1ccc(F)cc1)C1CC1)CCO2 (configuration not stated)	Pf Dd2 growth 4.47µM
CNC(=O)[C@@H]1C[C@@H](Nc2ncnc(Oc3cccnc3C)c2C)CN1C	none
